# Experimental data taken from PubChem BioAssay AID2549 (National Center for Advancing Translational Sciences (NCATS), 2010).
# Values joined by “and” are separate entries in the source; they are usually repeats but may differ in a detail not shown here. Equal entries are not always repeated. Out of some 240,000 compounds screened, about 1,300 (0.54%) were called active. A call without a number means that no potency is given here. Roughly 1% stayed inconclusive and do not appear here. This is one part of a sample in which actives are shown more often than they occur. Calls follow the shape of the dose curve; as a rule, active = well fitted inhibition curve with a large enough effect; inconclusive = small, poorly fitted or top-dose-only effect; inactive = flat fitted curve, though single readings scatter. Where a structure was tested more than once in an assay, its records may differ in their call. Where a SMILES comes first, the peptide text is derived from it. Bridges are numbered along the chain shown (N, C = ends).
# Target: ATP-dependent DNA helicase Q1 (Homo sapiens) (UniProt P46063)
# Sequence (P46063 whole entry, looked up): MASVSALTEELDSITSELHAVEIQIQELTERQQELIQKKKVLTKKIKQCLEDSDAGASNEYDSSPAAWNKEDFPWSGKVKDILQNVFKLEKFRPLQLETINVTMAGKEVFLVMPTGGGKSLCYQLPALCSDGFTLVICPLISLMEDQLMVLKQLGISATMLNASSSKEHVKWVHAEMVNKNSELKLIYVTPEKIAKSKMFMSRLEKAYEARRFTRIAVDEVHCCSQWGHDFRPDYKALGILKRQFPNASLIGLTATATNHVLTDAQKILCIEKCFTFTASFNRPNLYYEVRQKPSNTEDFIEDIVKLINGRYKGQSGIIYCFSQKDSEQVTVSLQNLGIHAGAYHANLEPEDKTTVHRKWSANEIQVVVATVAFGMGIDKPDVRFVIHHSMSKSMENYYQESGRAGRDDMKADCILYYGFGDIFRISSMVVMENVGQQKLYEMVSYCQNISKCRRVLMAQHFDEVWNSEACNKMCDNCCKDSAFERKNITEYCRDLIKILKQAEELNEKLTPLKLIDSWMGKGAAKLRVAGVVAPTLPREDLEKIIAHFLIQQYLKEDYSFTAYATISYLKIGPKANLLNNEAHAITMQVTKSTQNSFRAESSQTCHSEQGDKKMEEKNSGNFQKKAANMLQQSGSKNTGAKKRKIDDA
# Test: qHTS Assay for Inhibitors of RecQ-Like Dna Helicase 1 (RECQ1); also: nearly all actives have a fitted effect of over 30% in size
# Details: RECQ1 DNA unwinding, red fluorescence kinetic read; series mostly up to 57.3 µM
# Description: Survival of cells and the faithful propagation of the genome depend on elaborate mechanisms of detecting and repairing DNA damage. Treatment of advanced cancer relies on radiation therapy or chemotherapy, which kill cancer cells by causing extensive DNA damage. It is often found, that cancer cells develop resistance to therapy through enhanced activity of DNA repair functions; this has led to an increased interest in developing drugs that interfere with DNA repair, which could sensitize cancer cells to conventional therapy.
# This validation qHTS assay pertains to human RECQ1, which is important in resolving abnormal DNA structures formed during replication or homologous recombination. Shutting down the expression of RECQ1 leads to chromosomal instability and higher radiation sensitivity in cultured cells.
# The validation assay was a fluorescence quenching based kinetic qHTS for RECQ1 Helicase DNA unwinding. The activity was measured as ATP-dependent separation of a 20-bp DNA duplex extended by 30-nt single-stranded tails (forked duplex). The forked DNA substrate was tagged with rhodamine fluorophore (carboxytetramethyl rhodamine, TAMRA) and BHQ-2 (Black Hole Quencher 2) dark quencher. Strand separation results in an increase in the fluorescence of TAMRA (excitation 525 nm, emission 598 nm). This substrate construct operates in a red-shifted region where very few compound library members have been noted to fluoresce (PubChem AIDs 593 and 594). An additional feature of the assay is the inclusion of 2.5 ug/ml poly (dIdC), to reduce interference by compounds such as DNA intercalators, a major source of false inhibitors.
# Opher Gileadi, Structural Genomics Consortium, University of Oxford
# Screening Center PI: Austin, C.P.
# Screening Center: NIH Chemical Genomics Center [NCGC]
# Three uL of reaction buffer (25 mM Tris-HCl (pH 8.0), 5 mM NaCl, 2 mM MgCl2, 1mM DTT, 0.01% Tween- 20, and 2.5 ug/ml poly(dI-dC), including enzyme (50 nM RECQ1T1), were dispensed into a 1536-well Greiner black assay plate via solenoid-valve based nanoliter dispensers. Compounds (23 nl each in columns 5-48) and control (23 nl each in column 2 as dose-response) were transferred via a Kalypsys pintool equipped with a 1536-pin array. The plates were incubated for 15 min at room temperature, and then 1 ul of substrates (200 nM DNA and 2 mM ATP, final concentrations) was added to start the reaction. The plate was transferred into a ViewLux high-throughput CCD imager where the reaction progress was measured in a discontinuous kinetic mode (two reads spaced 2 hours apart, with intermediate room temperature incubation of the covered assay plate) by using standard red-fluorescence optics (excitation filter 525 nm, emission filter 598 nm). Enzyme-free and vehicle (DMSO) controls were included for signal normalization.
# Potency is read from the fitted curve at half-maximal effect.
row,Structure (SMILES),Potency
1,CN1[C@H]2CC(OC(=O)[C@@H](CO)c3ccccc3)C[C@H]1[C@H]1O[C@H]12 (stereo not given in full),inactive
2,OCCC(O)CO (stereo not given),inactive
3,Cc1ccc(C)n1C(Cc1ccccc1)C(=O)O (stereo not given),12.6 µM (active)
4,S=C(NCCc1ccccc1)N1CCn2cccc2C1c1ccncc1 (stereo not given),inactive
5,O=C(CSc1ccc(-c2ccco2)nn1)NCc1ccc2c(c1)OCO2,28.2 µM (active)
6,Cc1cc2nc3c(=O)n(Cc4ccccc4)c(=O)[nH]c3nc2cc1N,inactive
7,C[C@@H](O)[C@@H]1NC(=O)[C@H](CCCCN)NC(=O)[C@H](Cc2c[nH]c3ccccc23)NC(=O)[C@H](Cc2ccccc2)NC(=O)[C@H](Cc2ccccc2)NC(=O)[C@H](CC(N)=O)NC(=O)[C@H](CCCCN)NC(=O)[C@@H](NC(=O)[C@@H]2CCCN2)CSSC[C@@H](C(=O)N[C@@H](CCCCN)C(=O)O)NC(=O)[C@H](CO)NC(=O)[C@H](CO)NC(=O)[C@H](Cc2ccccc2)NC1=O (H-PCKNFFWKTFSSCK-OH; disulfide 2-13),inactive
8,CCOC(OCC)OCC,inactive
9,O=[N+]([O-])c1ccccc1S(=O)(=O)Nc1cccc2cccnc12,inactive
10,Cn1cccc1/C=C1\SC(=O)N(CC(=O)Nc2ccc(F)cc2)C1=O,inactive
11,Cc1nc2ccc(C(=O)N3CCN(c4ccccc4)CC3)cc2s1,inactive
12,CCCCc1nn(-c2ccccc2C(F)(F)F)c(=O)n1Cc1ccc(-c2ccccc2S(=O)(=O)NC(=O)c2sccc2C)cc1,inactive
13,O=C(COC(=O)C12CC3CC(CC(C3)C1)C2)NCc1ccco1,inactive
14,COc1ccc(CNC(=O)C(Cc2ccccc2)n2cccc2)cc1 (stereo not given),inactive
15,CCOC(=O)C(CC)/C(C)=N\NC(=O)c1cccc(C)c1 (stereo not given),inactive
16,C/C=C\C=C\C(=O)N1CC2(CC(c3cccc(NC(=O)/C(C)=C\C)c3)=NO2)C[C@H]1C(N)=O (stereo not given in full),20 µM (active)
17,Cc1cccc(-c2cc(=O)c3cc(C)ccc3o2)c1,inactive
18,COc1ccc(-c2ccc(C3C4C=CCCC4(C)C(=O)N3Cc3ccccc3)c(F)c2)cc1OC (stereo not given),inactive
19,CCOC(=O)COc1cc(O)c2c(=O)cc(-c3ccccc3)oc2c1,inactive
20,COc1ccc(C[C@H](C(=O)O)N2C(=O)c3ccc(C(=O)O)cc3C2=O)cc1,inactive
21,C[C@H]1CCC[C@@]2(C)CCCC[C@]12O,inactive
22,CC12CCC(C(=O)N(NC(=O)c3ccccc3O)C1=O)C2(C)C (stereo not given),39.8 µM (active)
23,CCC(C)[C@@H](N)C(=O)O (stereo not given in full),inactive
24,Cc1ccc(NC(=O)CC2S/C(=N/N=C3\CCCc4ccccc43)NC2=O)cc1 (stereo not given),25.1 µM (active)

row,Structure (SMILES),Potency
1,Cc1ccccc1-c1nnc(SCC(=O)NCc2ccc3c(c2)OCO3)n1C,inactive
2,OC(CCl)CCl,inactive
3,Nc1nc2c(ncn2[C@@H]2O[C@H](COP(=O)(O)OP(=O)(O)OP(=O)(O)O)[C@@H](O)C2O)c(=O)[nH]1 (stereo not given in full),inactive
4,C/C=C(/C)C(=O)Nc1cccc(C2=NOC3(C2)C[C@@H](C(N)=O)N(C(=O)C2(C)CC2)C3)c1 (stereo not given in full),inactive
5,Cc1ccc(N=C2NC(=O)/C(=C/C=C/c3ccco3)S2)cc1C,22.4 µM (active)
6,Brc1ccc(CSc2ccc(-c3ccco3)nn2)cc1,inactive
7,C=CCn1c(SCc2csc(C)n2)nc2scc(-c3ccc(C)o3)c2c1=O,inactive
8,NC(=O)C1=C[C@@H](c2csc3ccccc23)C[C@@H](OCc2ccc(CO)cc2)O1,inactive
9,O=c1cc(-c2ccc(O)c(O)c2)oc2cccc(O)c12,25.1 µM (active)
10,CCOC(=O)C1=NO[C@@]2(C=C(Br)C(=O)[C@H]3O[C@H]32)C1,28.2 µM (active)
11,O=[N+]([O-])c1ccc(N2CCSCC2)cc1O,inactive
12,NCCC(=O)c1ccccc1N,inactive
13,O=c1cc(-c2ccc(O)cc2)oc2c(-c3cc(-c4cc(=O)c5c(O)cc(O)cc5o4)ccc3O)c(O)ccc12,inactive
14,Clc1ccccc1CSc1nnc(-c2ccco2)c(-c2ccco2)n1,35.5 µM (active)
15,COc1c(O)cc2oc(-c3ccc(O)c(O)c3)cc(=O)c2c1O,11.2 µM (active) and 8.91 µM (active)
16,O=C(NCc1ccccn1)[C@]1(C(F)(F)F)C[C@H](CCc2ccccc2)CCCO1,inactive
17,Nc1ccc2c3c(cccc13)C(=O)NC2=O,inactive and 25.1 µM (active)
18,Cc1cc(Cl)ccc1NNC(=O)c1snnc1C,inactive
19,O=C1CN(Cc2ccccc2)S(=O)(=O)c2ccccc21,inactive
20,O=C1C2C(c3ccccc3)CC=CC2C(c2ccoc2)N1Cc1ccccc1 (stereo not given),inactive
21,Cc1ccc(C)c(CSc2nc(-c3ccco3)nc3c2c(=O)n(C)c(=O)n3C)c1,inactive
22,Cc1ccc(S(=O)(=O)Oc2ccc(/C=N/NC(=O)c3c(Cl)cnn3C)cc2)cc1,inactive
23,Cc1ccc(OCC(=O)Nc2nnc(-c3ccco3)s2)cc1,inactive
24,COc1ccc(C2CC(O)(c3ccccc3)Oc3cc(C)cc(C)c32)cc1 (stereo not given),inactive

row,Structure (SMILES),Potency
1,Cc1cccc(-n2nc3c(c2NC(=O)c2ccc(Br)o2)CSC3)c1C,35.5 µM (active)
2,COC(=O)c1ccc(S(=O)(=O)N2CCC(c3nc4ccccc4o3)CC2)cc1,inactive
3,COc1ccc(/C=N/NC(=O)c2ccncc2)cc1CN1CCCc2ccccc21,inactive
4,COc1ccc(C2/C=C\CN(C(=O)c3ccc(C)cc3)C(Cc3ccccc3)C(=O)N2Cc2ccc(F)cc2)cc1 (stereo not given),inactive
5,O=C1c2cccnc2C(=O)N1Cc1cccs1,inactive
6,Cc1cccc(C2c3[nH]c4ccccc4c3CCN2C(=O)c2cc(-c3cccn3C)n[nH]2)n1 (stereo not given),inactive
7,CC(=O)Nc1ccc(S(=O)(=O)N2N=NC3C2C2CC4C3(CN(C(=O)OC(C)(C)C)S4(=O)=O)O2)cc1 (stereo not given),inactive
8,CC(=O)Nc1ccc(/C=N/NC(=O)c2cccs2)cc1,inactive
9,O=C(NCc1ccccc1)C1=C[C@@H](C2CCCCC2)C[C@@H](OCc2ccc(CO)cc2)O1,15.8 µM (active)
10,O=C(N/N=C/c1ccccn1)c1cccnc1,inactive
11,Oc1ccc(O)c2c(O)cccc12,3.98 µM (active)
12,CC1=C(/C=C/C(C)=C/C=C/C(C)=C/C=C/C=C(C)/C=C/C=C(C)/C=C/C(=O)[C@]2(C)C[C@@H](O)CC2(C)C)C(C)(C)C[C@H](O)C1,inactive
13,CCc1nnc(NC(=O)c2sc3nc(C)cc(COC)c3c2N)s1,inactive
14,O=c1nc2s/c(=C\c3ccco3)c(=O)n2nc1Cc1ccccc1,5.01 µM (active)
15,CC(=O)OC1C([N+]2(C)CCCCC2)C[C@H]2C3CC[C@H]4C[C@H](OC(C)=O)C([N+]5(C)CCCCC5)CC4(C)C3CCC12C (stereo not given in full),inactive
16,O=C(N/N=C/c1c(Cl)[nH]c2ccccc12)c1sc2ccccc2c1Cl,inactive
17,CCCCCCOC(=O)NCC(O)c1ccccc1 (stereo not given),inactive
18,COCCNC(=O)/C(C#N)=C/c1cccc(OCc2ccccc2)c1,inactive
19,CC(=O)OCC(NC(=O)C(Cc1ccccc1)NC(=O)OC(C)(C)C)C1OC(n2ccc(=O)[nH]c2=O)C(OC(C)=O)C1OC(C)=O (stereo not given),inactive
20,Cc1nnnn1/C(=C\c1ccccc1)C(=O)OCC(=O)N1CC2(C)CC1CC(C)(C)C2 (stereo not given),inactive
21,COc1ccc(CC(N)C(=O)NC2C(O)[C@H](n3cnc4c(N(C)C)ncnc43)O[C@@H]2CO)cc1 (stereo not given in full),inactive
22,C/C(=N\NC(=S)NCc1ccccc1)C1CCCCC1,inactive
23,COC(OC)c1ccnc(SCc2ccccc2Cl)n1,inactive
24,CN(C)c1ccc(-n2cccc2/C=C2/SC(=Nc3ccc(F)cc3)NC2=O)cc1,inactive

row,Structure (SMILES),Potency
1,O=C(CCC(=O)c1cccs1)NCc1ccccc1,inactive
2,O=C(O)c1ccc(/C=N/NC(=S)NCc2ccccc2)cc1,inactive
3,CCC1=NN2C(=N)/C(=C/c3cc(C)n(-c4ccccc4)c3C)C(=O)N=C2S1,inactive
4,Cc1cccc(N=C2NC(=O)/C(=C/c3cn(C)c4ccccc34)S2)c1,inactive
5,COc1cc(OC)c2c(c1C(CCN1CCCCC1)c1ccc(N(C)C)cc1)OC(=O)CC2c1ccc(N(C)C)cc1 (stereo not given),inactive
6,CS(=O)(=O)c1ccc2c(c1)SC1=NC(=O)/C(=C/c3ccco3)C(=N)N12,28.2 µM (active)
7,O=[N+]([O-])c1ccc(C=Nc2ccc(Cl)cc2Cl)s1,25.1 µM (active)
8,CCOP(=O)(OCC)C(Nc1cccc(C)c1)c1ccc(F)cc1 (stereo not given),inactive
9,O=C(O)c1ccc(/C=C2/SC(=S)N(c3cccc(C(F)(F)F)c3)C2=O)cc1,inactive
10,Cc1noc(C)c1-c1ccc2ncnc(NCc3ccc4[nH]ccc4c3)c2c1,inactive
11,COc1cc(C(F)(F)F)c(C(=O)N(C)c2ccc(Cl)cc2)cn1,inactive
12,Cc1ccc(CNC(=O)C2(C(F)(F)F)C/C(=C\Cc3ccccc3)CCCO2)o1 (stereo not given),inactive
13,C=CCn1c(=S)[nH]c2scc(-c3ccco3)c2c1=O,31.6 µM (active)
14,CCOC(=O)C1=C(C)N=C2c3ccccc3C(=O)C2C1c1ccc(Br)cc1 (stereo not given),inactive
15,Cc1ccc(-c2cc(C(=O)N/N=C/C=C/c3ccco3)c3ccccc3n2)cc1C,inactive
16,O=C(Nc1ccc2nccnc2c1)c1ccco1,inactive
17,O=C(NCC1CC1)C1(C(F)(F)F)C/C(=C\CCO)CCCO1 (stereo not given),inactive
18,COc1ccccc1NC(=S)N1CCN(C(c2ccccc2)c2ccccc2)CC1,inactive
19,N#C/C(=C\c1ccc(O)c(O)c1)C(=O)NCc1ccccc1,inactive and 31.6 µM (active)
20,Cc1cs/c(=N\N=C\c2ccc(O)cc2)n1Cc1ccco1,inactive
21,Nc1ccc2nc3c(=O)[nH]c(=S)[nH]c3nc2c1,7.94 µM (active)
22,CC(Cc1ccccc1)C(=O)N(C)Cc1ccccc1 (stereo not given),inactive
23,Cc1cc(=O)[nH]c(S)c1C#N,22.4 µM (active)
